# Results taken from PubChem BioAssay (NCI).
# Compounds without any hit were thinned out: in the full panel of roughly 79,000, 15% have a hit. Active and inactive are the calls of the source. Cut-off read from the data, not from the text of the source: active = growth inhibition above about 70%; inactive = the rest. Where a SMILES comes first, the peptide text is derived from it. [ ]: non-standard residue; d: D form. The star is where a group is joined. Phe(4-NO2) = N[CH](Cc1ccc([N+](=O)[O-])cc1)C(=O)O; Boc = CC(C)(C)OC(=O)*; OtBu = CC(C)(C)O*
# Test: NCI Yeast Anticancer Drug Screen. Data for the mlh1 rad18 strain (AID 175)
# Conditions: S. cerevisiae mlh1 rad18 strain growth inhibition; at 50.0 µM; stronger effect = higher value
# How it was run: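 Compound-treated yeast growth, normalised to vehicle controls. Strain bears defined DNA repair mutations.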
row,SMILES,growth inhibition
1,COC1CC2CC1C1COCC21 (centres undefined),-7.6% (inactive)
2,CC(=O)NC(CCC(=O)OC(C)(C)C)C(=O)NC(CCC(=O)OC(C)(C)C)C(=O)NC(Cc1ccc([N+](=O)[O-])cc1)C(=O)NC(CCCCNC(=O)OC(C)(C)C)C(=O)NC(CCCCNC(=O)OC(C)(C)C)C(=O)NCC(=O)O (centres undefined) (Ac-E(OtBu)E(OtBu)[Phe(4-NO2)]K(Boc)K(Boc)G-OH; configuration not given here),-27.3% (inactive)
3,COC(=O)c1nnn(CCc2c[nH]c3ccccc23)c1C(=O)OC,-24.7% (inactive)
4,O=c1ccn2c(n1)OC1CC2OC1COC(c1ccccc1)(c1ccccc1)c1ccccc1 (centres undefined),10.3% (inactive)
5,O=C(C(=NC12CC3CC(CC(C3)C1)C2)NNc1ccc([N+](=O)[O-])cc1[N+](=O)[O-])C(Br)C(=O)c1ccccc1 (centres undefined),39.9% (inactive)
6,O=C1CC(c2ccccc2)=NN1c1ccccc1,18.6% (inactive)
7,COCCNC(=O)/C=C\C(=O)O,-3.8% (inactive)
8,C=CCCCC1CCCNC1=O (centres undefined),0.45% (inactive)
9,O=C(NC(=O)c1c(F)cccc1F)Nc1ccc(C(O)(C(F)(F)F)C(F)(F)F)cc1,3.55% (inactive)
10,Nc1nc(-c2ccc(F)cc2)cc(-c2cc(-c3ccc(F)cc3)nc(N)n2)n1,2.15% (inactive)
11,CCc1cccc(CC)c1N(C(C)=O)C(C)=O,3.2% (inactive)
12,O=[N+]([O-])c1ccc(CSc2ncnc3c2ncn3C2OC(CO)C(O)C2O)cc1 (centres undefined),-17.4% (inactive)
13,c1ccc(N2CCN(C(c3cccs3)N3CCN(c4ccccc4)CC3)CC2)cc1,19.1% (inactive)
14,CN(C)CCNC(=O)c1cccc2c(Nc3ccc(S(N)(=O)=O)cc3)c3ccccc3nc12,11.1% (inactive)
15,CCCCCCCCCCN(CCCCCCCCCC)C(C)C(O)c1ccc2cc(Br)c3ccccc3c2c1 (centres undefined),-14.3% (inactive)
16,CCOC(=O)C1=CC(=O)CC(C)(C)O1,1.95% (inactive)
17,CCOc1ccc(Cc2ccc3c(c2)OCO3)cc1C,2.2% (inactive)
18,COc1ccccc1C1(CBr)OCCO1,9.4% (inactive)
19,N#CC(NCCCNC(C#N)c1ccccc1)c1ccccc1 (centres undefined),-18.4% (inactive)
20,COC(=O)c1nc(=S)[nH]c(C(=O)OC)c1C(=O)c1ccccc1,-16.4% (inactive)

row,SMILES,growth inhibition
1,COc1ccc(CCO)cc1,-33.2% (inactive)
2,CC(C)[C@H]1CC[C@@](C)(C(=O)O)C1,16.4% (inactive)
3,N#C/C(=C\c1c(Cl)cccc1Cl)c1ccc([N+](=O)[O-])cc1,5.1% (inactive)
4,Cc1c(C(=O)CSc2nc3ccccc3c(=O)n2-c2ccccc2)c(=O)n(-c2ccccc2)n1C,-12.9% (inactive)
5,C[N+](C)(C)CCC(=O)N1C/C(=C\c2ccccc2)C(=O)/C(=C/c2ccccc2)C1,-34.8% (inactive)
6,O=C(CCc1ccccc1CO)NCCc1ccccc1,3.85% (inactive)
7,O=C1CS(=O)(=O)c2ccccc21,22.2% (inactive)
8,CSc1ccc(NC(=O)Oc2ccc(NC(C)=O)cc2)cc1,4.45% (inactive)
9,CCOC(=O)N/N=C(\Cc1ccccc1)OCC,39.2% (inactive)
10,COC(=O)C1=NOC(Cc2ccccc2)C1 (centres undefined),-4.85% (inactive)
11,C=CCOC(=O)CCC(=O)OCC=C,-4.35% (inactive)
12,CCN(CC)Cc1c(C)cccc1O,-16.4% (inactive)
13,COc1cccc(N=NN2CCCC2)c1,23.4% (inactive)
14,CCOCCC(C)(OCC)OCC,-5.3% (inactive)
15,COC(=O)/C(=C\c1ccc(N(CCC#N)CCC#N)cc1)NC(=O)c1cc([N+](=O)[O-])ccc1Cl,-3.4% (inactive)
16,COc1ccc(N2C(=O)/C(=C/c3ccc(N(CCC#N)CCC#N)cc3C)N=C2c2cc([N+](=O)[O-])ccc2Cl)cc1,1.85% (inactive)
17,O=[N+]([O-])c1cccc2c1ccc1nonc12,20.5% (inactive)
18,CCOc1cc(/C=N/NC(=O)N(c2ccccc2)c2ccccc2)ccc1O,7.35% (inactive)
19,CC(NN(C)C(=S)Nc1ccccc1)c1ccccn1 (centres undefined),-0.1% (inactive)
